Screens as filed in PubChem.
This is a sample that favours compounds with a hit; in the whole collection about 2.9% have one here.
PI5P4K alpha inh = PI5P4K alpha (human) kinase inhibition; PI5P4Kalpha enzyme, ADP-Glo luminescence, 60 min; hits give low values; max response, %; hit rate 1.2% among 330,000; active = max response of -50% or lower; inconclusive = between -30% and -50%; inactive = -30% or higher; also: value at the top dose of about 77 µM; % is scaled to controls: 0 for no effect and ±100 for the full control effect
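ADP-Glo luminescence end-point after a 60 min room-temperature kinase reaction. PI5P4Kalpha and substrate in HEPES pH 7.4 buffer with EGTA, 0.1% CHAPS and 5% DMSO; ATP at 5 microM final.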
ALOX12 inh = inhibitors of human 12S-lipoxygenase ALOX12; P18054; purified 12hLO, xylenol orange hydroperoxide absorbance; Potency, µM (top dose mostly 108 µM), for the others: at the highest dose activity change, negative = inhibition, actives largely listed as inhibitors; hit rate 1.1% among 580,000; AID 1671190; also: potency is read from the fitted curve at half-maximal effect; % is scaled to controls: 0 for no effect and ±100 for the full control effect
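Hydroperoxide product was detected by ferrous iron/xylenol orange as the 573 to 405 nm absorbance ratio. Arachidonic acid at 40 uM (final) was turned over for 30 min at room temperature by 150 nM human 12hLO, pH 7.0 Hepes buffer, after 15 min compound preincubation.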
POLH inh = blocks human DNA polymerase eta activity; Potency, µM (series often up to 114 µM), inactives show top-dose activity change, negative = inhibition, most hits filed as inhibitors; recombinant Pol eta, fluorescent DNA replication assay; hit rate 1.2% among 390,000; also: potency is read from the fitted curve at half-maximal effect; % is scaled to controls: 0 for no effect and ±100 for the full control effect
Target sequence (Q9Y253 whole entry, looked up): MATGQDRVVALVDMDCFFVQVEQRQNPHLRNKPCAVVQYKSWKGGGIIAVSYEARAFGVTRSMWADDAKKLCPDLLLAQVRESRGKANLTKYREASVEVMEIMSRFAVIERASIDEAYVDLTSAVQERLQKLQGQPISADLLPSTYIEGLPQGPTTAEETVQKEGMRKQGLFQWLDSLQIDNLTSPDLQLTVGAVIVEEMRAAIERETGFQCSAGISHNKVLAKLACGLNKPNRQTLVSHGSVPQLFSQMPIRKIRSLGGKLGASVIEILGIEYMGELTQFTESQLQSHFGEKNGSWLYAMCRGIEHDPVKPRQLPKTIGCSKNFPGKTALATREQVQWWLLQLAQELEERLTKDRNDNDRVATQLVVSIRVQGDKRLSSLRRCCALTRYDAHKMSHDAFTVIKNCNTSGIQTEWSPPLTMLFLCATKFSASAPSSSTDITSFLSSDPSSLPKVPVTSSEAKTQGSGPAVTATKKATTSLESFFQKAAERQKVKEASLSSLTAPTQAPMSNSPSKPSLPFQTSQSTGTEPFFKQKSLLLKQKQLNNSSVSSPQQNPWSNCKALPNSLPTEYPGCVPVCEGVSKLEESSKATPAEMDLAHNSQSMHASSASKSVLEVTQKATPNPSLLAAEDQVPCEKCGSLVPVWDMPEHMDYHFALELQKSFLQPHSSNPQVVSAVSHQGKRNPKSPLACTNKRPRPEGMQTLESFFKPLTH
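Fluorescent replication assay: 50 nM final substrate added after a 15 min room-temperature compound preincubation with 10 nM enzyme. Signal taken at 0 min and again at 10 min.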
POLK inh = DNA polymerase kappa (human) inhibition. Q9UBT6. hit rate 0.53% among 400,000. AID 588579. purified Pol kappa, fluorescent DNA synthesis assay, 10 min. Potency, µM (titrated, usually from 107 µM), for inactives: at the top dose activity, negative = inhibition, hits mostly inhibitors; also: potency is read from the fitted curve at half-maximal effect; % is scaled to controls: 0 for no effect and ±100 for the full control effect
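First, compounds were pin-transferred onto 10 nM Pol kappa. After 15 min at room temperature, substrate was added to 50 nM final. Fluorescence was then measured kinetically at 0 and 10 min.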
Pol beta inh = blocks human DNA polymerase beta activity; P06746; Pol beta primer extension/strand displacement, fluorescence kinetic; Potency, µM (series often up to 114 µM), inactives show at the highest dose activity change, negative = inhibition, usual class: inhibitors; hit rate 1.3% among 340,000; also: potency is read from the fitted curve at half-maximal effect; % is scaled to controls: 0 for no effect and ±100 for the full control effect
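10 nM enzyme + cpd, 15 min RT; start with substrate 50 nM final; read 0 min and after 10 min RT. Corrected, normalized data; 4-parameter Hill curve fit.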
Pol iota inh = inhibitors of human DNA polymerase iota | Q9UNA4 | Pol iota fluorescent replication assay, 10 min | Potency, µM (series often up to 115 µM), inactives show top-dose activity, negative = inhibition, hits mostly inhibitors | hit rate 1% among 390,000 | AID 588590; also: potency is read from the fitted curve at half-maximal effect
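Pol iota at 10 nM preincubated 15 min with compounds at room temperature; reaction started with fluorescent substrate, 50 nM final. Fluorescence read kinetically at 0 and 10 min; buffer-only wells as negative control.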
* hit, by the source's call; ? = inconclusive; . = no result given; [ ] = another dose, or the depositor's remark. Unless noted, calls follow the shape of the dose curve; as a rule, active = well fitted inhibition curve with a large enough effect; inconclusive = small, poorly fitted or top-dose-only effect, or another doubt; inactive = no such curve, though single readings can be large or run the other way.

SMILES | PI5P4K alpha inh | ALOX12 inh | POLH inh | POLK inh | Pol beta inh | Pol iota inh
Fc1ccc(NC(=S)Nc2ccc(Cl)cc2)cc1 | -2.9 | -29.3% | 1.7% | -7.3% | -11.1% | 22.2%
c1ccc(-c2nc(NCc3ccco3)c3oc4ccccc4c3n2)cc1 | . | 7.08µM* | -1.8% | -14.4% | 16.3% | -8.2%
Cc1nsc(N)c1C(=O)OCc1csc(-c2cccc(Br)c2)n1 | . | -28.0% | . | . | . | .
CC1=C(C(=O)OCc2ccccc2)C(c2ccccc2Cl)NC(=O)N1CCCC(=O)O (centres undefined) | -73.0* | -1.8% | -13.8% | 8.6% | 14.8% | 14.5%
Cc1csc(NC(=O)c2cnc3c(c2)N(C(=O)Cc2ccc(C(C)C)cc2)CCC3)n1 | . | -3.3%[176 µM] | . | . | . | .
Cc1cc(C)c2c(N)c(C(=O)NN3CC(=O)N(c4ccccc4)CC3=O)sc2n1 | 5.0 | 50.1µM* | -4.1% | -19.5% | 31.5% | ?
CN(C)C(=O)CSc1nnc(-c2ccc(S(=O)(=O)N3CCCC3)cc2)n1C | -20.4 | -0.3% | 89.1µM* | ? | 3.7% | ?
O=C1CC(SC(=S)C2CCCC2=O)C(=O)N1 (centres undefined) | -80.1* | 22.4µM* | 7.08µM* | . | . | .
Cc1ccc(S(=O)(=O)CS(=O)(=O)c2ccc(C)cc2)cc1 | 0.0 | 7.3% | -18.0% | -12.0% | . | -9.1%
Cc1cc(OCC(=O)Nc2ccc(CCO)cc2)c2c(C)cc(=O)oc2c1 | . | -6.5% | . | . | . | .
C#CCOCCOCCOCCNc1nc(N2CCN(C(=O)[C@H](CCC(=O)O)n3cc(C(N)[C@H](C)CC)nn3)CC2)nc(N2CCN(C(=O)[C@H](CCC(=O)O)n3cc(C(N)[C@H](C)CC)nn3)CC2)n1 (some centres undefined) | -1.0 | -9.0% | 25.1µM* | -54.1% | 2.4% | ?
CCc1ccc(/C=C/C(=O)c2cc(Br)ccc(=O)c2O)cc1 | -28.8 | ? | ? | ? | 15.8µM* | ?
COc1cc(NC(=O)COc2ccccc2Cl)ccc1NC(=O)c1cccs1 | -1.8 | -27.3% | -0.5% | -2.4% | 6.6% | 50.1µM*
CCNc1nc(NCC)n2c(SCC(=O)Nc3ccccc3C(F)(F)F)nnc2n1 | -15.7 | -0.7% | ? | ? | . | 79.4µM*
Cc1c(OCc2ccc(C(=O)O)o2)ccc2c3c(c(=O)oc12)CCC3 | . | -15.4% | 17.8µM* | 5.3%[60.1 µM] | 35.5µM* | 39.8µM*
O=C(O)c1cc(N/N=C/c2ccc(-c3ccccc3)cc2)ccc1Cl | ? | -32.1% | ? | -2.0% | 89.1µM* | -6.3%
COc1ccc(Nc2c3ccccc3nc3ccccc23)cc1 | 3.7 | ? | -0.9% | -19.5% | ? | ?
COc1cccc(-c2nc3c([nH]2)CN(c2cc(C4CC4)ncn2)CC3)c1 | . | 69.5% | . | . | . | .
COc1cccc(N=Nc2c(=O)[nH]n3c(=O)cc(C)[nH]c23)c1 | -24.4 | 221.0% | -11.3% | -0.5% | 14.0% | 14.8%
O=C(O)c1ccc2c(ccc3nn(-c4ccc(/C=C/c5ccc(-n6nc7ccc8cc(C(=O)O)ccc8c7n6)cc5[S+](=O)([O-])[O-])c([S+](=O)([O-])[O-])c4)nc32)c1 | . | . | . | 1.78µM* | . | ?
COc1ccc(-c2cc(N3CCCC(NC(=O)c4ccc(C)cc4C)C3)n[nH]2)cc1 (centres undefined) | . | 32.0% | . | . | . | .
Cn1c(=O)c2c(ncn2CC(=O)OCC(=O)c2ccc(Br)cc2)n(C)c1=O | -57.2* | ? | -10.0% | . | . | .
S=c1[nH]c(-c2ccccc2)cn1/N=C/c1cccnc1 | -10.1 | ? | 1.9% | 2.6% | -27.8% | -18.5%
CONC(=O)c1ccc(C(F)(F)F)nc1C | . | 0.6% | . | . | . | .
O=C(Nc1ccc(C(=O)N2CCCCC2)cc1)c1ccccc1 | -26.5 | -10.6% | 2.7% | -5.4% | . | 2.8%
SMILES | PI5P4K alpha inh | ALOX12 inh | POLH inh | POLK inh | Pol beta inh | Pol iota inh
S=c1[nH]nc(-c2cc(-c3ccccc3)n[nH]2)n1/N=C/c1ccccc1 | -8.6 | 0.0% | -1.1% | -18.3% | 1.6% | -0.1%
CC(C)c1ccc(/C=N/c2sc3c(c2C#N)CCCC3)cc1 | . | -15.7% | . | . | . | .
N/C(Cc1ccc([N+](=O)[O-])cc1)=N\OC(=O)COc1ccccc1Cl | -59.4* | -24.4% | -12.1% | -4.8% | ? | -9.4%
[O-]c1c[n+](-c2ccc(-[n+]3cc([O-])on3)cc2)no1 | -55.7* | ? | 44.7µM* | -29.8% | 7.08µM* | ?
c1ccc(-c2nc(CSC3=NCCCN3)cs2)cc1 | . | 15.8µM* | . | . | . | .
NS(=O)(=O)c1ccc(N=Nc2c(=O)[nH]n3c(=O)c4c([nH]c23)CCCC4)cc1 | -61.8* | ? | -24.6% | -24.4% | 2.0% | 34.9%
CC(/C=N/NC(=O)CSc1nc2ccccc2n1C)=C\c1ccco1 | -29.3 | -26.4% | 14.1µM* | ? | ? | 56.2µM*
Cc1nn(CC(=O)NCCc2ccco2)c(=O)c2nn(-c3ccccc3)c(C)c12 | -25.1 | 5.2% | 31.6µM* | -43.7% | 89.1µM* | 22.4µM*
CCOc1cc([N+](=O)[O-])cc(/C=C2/NC(=O)N(Cc3ccccc3F)C2=O)c1O | -77.2* | ? | 50.1µM* | ? | ? | ?
CCc1cccc(CC)c1NC(=O)COC(=O)c1ccc2ccccc2n1 | . | 6.31µM* | . | . | . | .
Cc1oc2cc(OCC(=O)NCc3ccccc3)ccc2c(=O)c1Oc1ccccc1 | . | -17.0% | . | . | . | .
CCCC(NC(=S)NCC1CCCO1)C12CC3CC(CC(C3)C1)C2 (centres undefined) | 0.2 | 39.8µM* | -15.5% | -12.2% | ? | -7.7%
Cc1cc(C)nc(N/N=C/c2cccc(Cl)c2)n1 | 0.1 | -2.5% | -0.8% | -3.5% | 24.0% | -21.2%
Cc1scc(C(=O)NCc2ccco2)c1-c1ccccc1 | . | ? | ? | -13.2% | 22.4µM* | ?
COCCN(Cc1ccsc1)Cc1cn[nH]c1-c1ccc(F)cc1 | . | 48.8% | . | . | . | .
COc1ccc(NC(=O)c2ccc3c(c2)C(=O)N(Cc2ccncc2)C3=O)cc1S(N)(=O)=O | -2.4 | 5.0% | ? | -10.3% | . | 31.6µM*
O=C1NC(=Nc2cccc(O)c2)S/C1=C\c1cccnc1 | -60.2* | 5.1% | -9.2% | 19.6% | 0.9% | -2.3%
COc1ccc(CN2CCCC2c2cccc(C)c2)cc1O (centres undefined) | . | -26.2% | . | . | . | .
CC(=O)Nc1cccc(-c2cnc3ccc(Cc4ccc(F)c(F)c4)nn23)c1 | . | -58.5% | . | . | . | .
CCCCCCCCCCCCCCCC[N+](C)(C)Cc1ccc(F)cc1 | -18.2 | 44.7µM* | -19.7% | -5.7% | . | 6.9%
Cc1ccc(C2C3=C(CCCC3=O)Nc3[nH]c(=S)[nH]c(=O)c32)cc1 (centres undefined) | . | ? | 2.1% | -19.6% | 7.2% | ?
OCCN=c1cc(-c2ccccc2)oc2ccc(Cl)cc12 | -0.2 | . | 2.4% | -7.5% | 89.1µM* | ?
CN(Cc1nccn1C)C(=O)c1cc(COc2cccc(C(F)(F)F)c2)on1 | -3.3 | 0.9% | -4.9% | 2.8% | -1.8% | 18.4%
CC(Cn1cccn1)Nc1ccc(-c2nc(COc3ccccc3)no2)cn1 (centres undefined) | . | 145.7% | . | . | . | .
O=C(O)Cc1sc(Nc2ccc(Cl)cc2)nc1-c1cccs1 | -4.2 | 14.1µM* | -25.5% | -14.0% | -1.1% | 126.4%
COc1cc(-c2nnc(SCC(=O)N3c4ccccc4Sc4ccccc43)o2)cc(OC)c1OC | 7.8 | -22.2% | -14.0% | 0.4% | -2.3% | 7.0%
Cc1ccc(-c2cc(C(=O)OCC(=O)N(C)c3c(N)n(Cc4ccccc4)c(=O)[nH]c3=O)c3ccccc3n2)o1 | -21.3 | 7.08µM* | -7.7% | -10.9% | . | 43.4%
